About 79,000 compounds went through this panel and 15% of them were active in at least one assay; those are over-represented in the sample as a whole. The source made the active and inactive calls. Cut-off read from the data, not from the text of the source: active = growth inhibition above about 70%; inactive = the rest.
What was measured:
[1] = NCI Yeast Anticancer Drug Screen. Data for the rad52 strain (AID 147);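 note: 0% = growth of vehicle-treated control cultures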; conditions: S. cerevisiae rad52 mutant growth inhibition, stronger effect = higher value
Outline: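 Measured: yeast growth inhibition. System: strain with a defined DNA damage repair alteration. Reference: vehicle-treated control cultures.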

[2] = NCI Yeast Anticancer Drug Screen. Data for the wt1 strain (AID 149);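 note: 0% = growth of vehicle-treated wt1 cultures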; conditions: S. cerevisiae wt1 strain (SPY 50644) growth inhibition, stronger effect = higher value
Outline: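 Readout: yeast growth inhibition, normalised to vehicle controls, in the wt1 strain exposed to test compounds.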

[3] = NCI Yeast Anticancer Drug Screen. Data for the rad50EPP+ strain (AID 151);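 note: 0% = growth of vehicle-treated control cultures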; conditions: S. cerevisiae rad50 mutant strain, stronger effect = higher value
Outline: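 One strain with a rad50 alteration (rad50EPP+) was compound-treated, its growth then compared to that of vehicle controls.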

[4] = NCI Yeast Anticancer Drug Screen. Data for the mgt1 strain (AID 153); conditions: S. cerevisiae mgt1 mutant growth inhibition, stronger effect = higher value
Outline: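 After exposure of the mgt1 yeast mutant to compound, growth was measured and reported as inhibition compared with vehicle controls.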

[5] = NCI Yeast Anticancer Drug Screen. Data for the rad50 strain (AID 155);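 note: 0% = growth of vehicle-only cultures of the same strain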; conditions: S. cerevisiae rad50 strain growth inhibition, stronger effect = higher value
Outline: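 Compounds were tested on a yeast strain with an engineered DNA damage repair alteration; the reported value is growth inhibition normalised to vehicle treatment.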

[6] = NCI Yeast Anticancer Drug Screen. Data for the mec2-1 strain (AID 157); conditions: S. cerevisiae mec2-1 strain, stronger effect = higher value
Outline: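 Test agents were screened against the mec2-1 yeast strain, with defined DNA repair or cell cycle alteration. Growth was scored as inhibition against vehicle-only controls.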

[7] = NCI Yeast Anticancer Drug Screen. Data for the sgs1 mgt1 strain (AID 161);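 note: 0% = growth of cultures given vehicle only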; conditions: S. cerevisiae sgs1 mgt1 strain, stronger effect = higher value
Outline: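 Read-out: growth inhibition vs vehicle controls. Cells: mutant yeast strain deficient in DNA damage repair.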

[8] = NCI Yeast Anticancer Drug Screen. Data for the CLN2oe strain (AID 163);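 note: 0% = growth of vehicle-only control cultures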; conditions: S. cerevisiae CLN2oe strain, stronger effect = higher value
Outline: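 Here, growth inhibition in a cell-cycle-altered yeast strain after compound exposure was quantified against vehicle control growth.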

[9] = NCI Yeast Anticancer Drug Screen. Data for the cln2 rad14 strain (AID 165);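 note: 0% = growth equal to vehicle treated cultures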; conditions: S. cerevisiae cln2 rad14 strain, stronger effect = higher value
Outline: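 Growth of compound-exposed yeast (cln2 rad14 genotype) measured and expressed as inhibition relative to vehicle.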

[10] = NCI Yeast Anticancer Drug Screen. Data for the bub3 strain (AID 167); conditions: S. cerevisiae bub3 mutant strain, stronger effect = higher value
Outline: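 Growth of a checkpoint-deficient yeast mutant is measured after compound exposure. Values represent inhibition relative to vehicle.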

[11] = NCI Yeast Anticancer Drug Screen. Data for the wt2 strain (AID 169);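 note: 0% = growth of vehicle-treated yeast cultures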; conditions: S. cerevisiae wt2 strain growth inhibition, stronger effect = higher value
Outline: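 Genetically defined yeast strains from a DNA-repair/cell-cycle panel were used. Compound-exposed yeast growth was measured, and the inhibition was calculated relative to vehicle treatment.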

[12] = NCI Yeast Anticancer Drug Screen. Data for the mlh1 strain (AID 171);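 note: 0% = growth of vehicle-treated control cultures of the same strain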; conditions: S. cerevisiae mlh1 strain growth inhibition, stronger effect = higher value
Outline: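 Here the genetically defined yeast mutant is grown with each compound, and the extent to which its growth falls below that of vehicle-exposed cells is reported.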

[13] = NCI Yeast Anticancer Drug Screen. Data for the sgs1 strain (AID 173);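 note: 0% = growth of vehicle-only control cultures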; conditions: S. cerevisiae sgs1 mutant, stronger effect = higher value
Outline: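 Relative growth inhibition, referenced to vehicle, was determined in a yeast strain with a defined alteration affecting DNA damage repair or cell cycle control after compound exposure.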

[14] = NCI Yeast Anticancer Drug Screen. Data for the mlh1 rad18 strain (AID 175); conditions: S. cerevisiae mlh1 rad18 strain growth inhibition, stronger effect = higher value
Outline: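 In this whole-cell yeast screen, a strain with altered DNA damage repair is challenged with compound, and its growth is measured against matched vehicle-treated controls.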

[15] = NCI Yeast Anticancer Drug Screen. Data for the rad18 strain (AID 177); conditions: S. cerevisiae rad18 mutant growth inhibition, stronger effect = higher value
Outline: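 Screen uses a yeast strain with a defined lesion in DNA damage repair; compound effect is read as loss of growth compared to untreated vehicle cultures.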

[16] = at 5.0 µM (retest, dose inferred, filed as 0.5)
[17] = at 50.0 µM (retest, dose inferred, filed as 5.0)

Measured: growth inhibition

O=C1c2ccccc2C(=O)c2c(O)c(NCCNCCO)cc(O)c21
inactive: [1]; at 1.2 µM -31% | [1]; at 3.7 µM -13% | [1]; at 11.0 µM 6% | [2]; at 1.2 µM 1% | [2]; at 3.7 µM -1% | [2]; at 11.0 µM 9% | [3]; at 1.2 µM -4% | [3]; at 3.7 µM 8% | [3]; at 11.0 µM 2% | [3]; at 33.0 µM 16% | [4]; at 1.2 µM 0% | [4]; at 3.7 µM 4% | [4]; at 11.0 µM 36% | [5]; at 1.2 µM -9% | [5]; at 3.7 µM -1% | [5]; [16] 19% | [5]; at 11.0 µM 21% | [6]; at 1.2 µM -3% | [6]; at 3.7 µM -12% | [6]; [16] 23% | [6]; at 11.0 µM 11% | [7]; [16] 35% | [8]; at 1.2 µM 21% | [8]; at 3.7 µM 33% | [8]; at 11.0 µM 29% | [9]; [16] 11% | [9]; [17] 57% | [9]; at 50.0 µM 65.5% | [10]; at 1.2 µM 13% | [10]; at 3.7 µM 21% | [10]; [16] 39% | [10]; at 11.0 µM 45% | [11]; at 1.2 µM -16% | [11]; at 3.7 µM -4% | [12]; at 1.2 µM -23% | [12]; at 3.7 µM -13% | [12]; at 11.0 µM 44% | [13]; at 1.2 µM -4% | [13]; at 3.7 µM 12% | [13]; at 11.0 µM 48% | [14]; [16] 58% | [15]; at 1.2 µM -13% | [15]; at 3.7 µM -3% | [15]; at 11.0 µM 20%
active: [1]; at 33.0 µM 88% | [1]; at 100.0 µM 92% | [2]; at 33.0 µM 71% | [2]; at 100.0 µM 83% | [3]; at 100.0 µM 92% | [4]; at 33.0 µM 91% | [4]; at 100.0 µM 96% | [5]; at 33.0 µM 89% | [5]; [17] 93% | [5]; at 50.0 µM 87.3% | [5]; at 100.0 µM 94% | [6]; at 33.0 µM 84% | [6]; [17] 96% | [6]; at 50.0 µM 87.2% | [6]; at 100.0 µM 86% | [7]; [17] 97% | [7]; at 50.0 µM 85.2% | [8]; at 33.0 µM 82% | [8]; at 100.0 µM 93% | [10]; at 33.0 µM 90% | [10]; [17] 97% | [10]; at 50.0 µM 70.7% | [10]; at 100.0 µM 91% | [11]; at 11.0 µM 73% | [11]; at 33.0 µM 81% | [11]; at 100.0 µM 93% | [12]; at 33.0 µM 91% | [12]; at 100.0 µM 94% | [13]; at 33.0 µM 93% | [13]; at 100.0 µM 94% | [14]; [17] 95% | [14]; at 50.0 µM 90.3% | [15]; at 33.0 µM 89% | [15]; at 100.0 µM 94%
